Laboratory results as given in PubChem BioAssay (NCI).
Compounds without any hit were thinned out: in the full panel of roughly 79,000, 15% have a hit. A number with no mark means an inactive call. Activity calls are given as the source filed them. No stated cut-off is given here; in the data, active means growth inhibition above about 70%; inactive means the rest.

Experiment: NCI Yeast Anticancer Drug Screen. Data for the mec2-1 strain (AID 157)
Details: S. cerevisiae mec2-1 strain, at 50.0 µM, stronger effect = higher value
How it was run: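 Compounds were applied to mec2-1 yeast cells. Their growth was then compared with that of vehicle-treated cultures to give growth inhibition.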
`O=[N+]([O-])c1cccc(S(=O)(=O)N/N=C/c2cc(I)cc([N+](=O)[O-])c2O)c1` showed a growth inhibition of 13.1%. With `COc1cc(N=Nc2cccc(S(N)(=O)=O)c2)c2ccccc2c1N` the growth inhibition was 97.7% (active). In the case of `O=S(=O)(c1ccc(O)cc1)c1ccc(Cl)cc1`, the growth inhibition is reported as 81.3% (active). `C[N+](C)=c1ccc2nc3c(cc(NCCCNc4cc5oc6cc(=[N+](C)C)ccc-6nc5c5ccccc45)c4ccccc43)oc-2c1` gave a growth inhibition of 51%. For `CC(C)(C)C(=O)/C=C/c1ccc2ccccc2n1`, the growth inhibition was 51.1%. For `CSc1ccc(/C=N/NC(N)=S)cc1`, the growth inhibition was 76% (active). `CN(C)c1ccc(/C=C(\C#N)c2c(F)cccc2F)cc1` showed a growth inhibition of -10.8%. For `O=C(/C=C\c1ccccc1)N1c2ccccc2CC1c1c[nH]c2ccccc12` (stereo not given), the growth inhibition was -1.7%. Work on `COc1cccc(C2c3cc4c(cc3OC(Nc3ccccc3)C2C)OCO4)c1O` (stereo not given) yielded a growth inhibition of 55.1%. For `CC(/C=C/c1cccs1)=N\C(=S)NC(N)=S`, the growth inhibition was 28.4%. With `C=C1C(=O)O[C@H]2[C@H](OC(C)=O)[C@@H](C)CCC/C(C)=C/CC[C@@]3(C)O[C@@H]3C[C@@H]12` the growth inhibition was 94.2% (active). In the case of `CC(=O)O/C=C\COC(C)=O`, the growth inhibition is reported as 47.8%. For `Cn1cc(NC(=O)c2cc(NC(=O)CCCCCCCCC(=O)Nc3cc(C(=O)Nc4cc(C(=O)NCCC(N)N)n(C)c4)n(C)c3)cn2C)cc1C(=O)NCCC(=N)N`, the growth inhibition was 90.8% (active). Compound `CCCCCCCNCCCCCC` has a growth inhibition of 63.8%. For `Cc1ccc(S(=O)(=O)N(c2ccccc2-c2ccccc2)C(C)C(=O)O)cc1` (stereo not given), the growth inhibition was 88.3% (active). Compound `CCCN1C(=O)c2ccccc2C1=O` has a growth inhibition of -6.65%. In the case of `CCC(CC)COC(=O)c1ccc(O)c(O)c1`, the growth inhibition is reported as 99.2% (active). With `COc1ccc(C2SCC(=O)N2c2nncs2)cc1` (stereo not given) the growth inhibition was 3.55%. In the case of `O=NN(CCCl)C(=O)Oc1cc(Cl)c(Cl)cc1Cl`, the growth inhibition is reported as 92.7% (active). In the case of `O=C(c1ccccc1)c1ccccc1S(=O)(=O)Nc1ccccc1`, the growth inhibition is reported as 27.8%. In the case of `O=S(O)CCCCCSSc1ccccc1`, the growth inhibition is reported as 12.1%. For `Cc1ccc(C)c(N2C(=O)C(=O)C(c3nc4ccccc4o3)/C(=N\NC(=O)c3ccccc3O)C2=O)c1` (stereo not given), the growth inhibition was 55.2%. For `Nc1ccc2ccccc2c1Cc1c(O)ccc2ccccc12`, the growth inhibition was 98.8% (active). In the case of `CN(C)CCC(=O)C(=Cc1cc(Cl)cc(Cl)c1)C(=O)CCN(C)C`, the growth inhibition is reported as 99% (active). `COC(=O)c1c(C(N)=O)c(C)n(NC(=O)c2ccccc2)c1C` gave a growth inhibition of 2.7%. In the case of `O=C(O)/C(=C/c1c(O)ccc2ccccc12)c1csc(-c2nc(/C(=C\c3c(O)ccc4ccccc34)C(=O)O)cs2)n1`, the growth inhibition is reported as 92% (active). With `O=C(O)c1c2c(cc3c1CC1(Cc4cc5c(cc4C1=O)CCC5)C3)CCC2` (stereo not given) the growth inhibition was 87.5% (active). In the case of `CCc1cccc(C(C)(C)C)c1NC(=S)N/C=C(\c1ccccc1)S(=O)Cc1ccccc1` (stereo not given), the growth inhibition is reported as 46.2%. Compound `O=[N+]([O-])c1ccc(N/N=C/COCCO)c([N+](=O)[O-])c1` has a growth inhibition of 11.8%. `O=C(O)CSc1nc(-c2ccccc2)c(-c2ccccc2)n1-c1ccccn1` showed a growth inhibition of 40.5%. In the case of `C[C@]12CCC(=O)C=C1CC[C@@H]1[C@@H]2[C@@H](O)C[C@@]2(C)[C@H]1CC[C@]2(O)C(=O)COC(=O)C1CCCC1`, the growth inhibition is reported as 19.8%. With `C[C-](O)O.O/C(=C\[C-](O)c1ccccc1)c1ccccc1.O/C(=C\[C-](O)c1ccccc1)c1ccccc1.[Nd+3]` (stereo not given) the growth inhibition was 92.7% (active). With `[Cl][Pt+2]([Cl])([Cl])[Cl].[NH-]CC1(C[NH-])CCCC1` the growth inhibition was 90.8% (active). `CSc1ccc2c(c1)S[S@@](=O)N2` gave a growth inhibition of 1.45%. With `O=S=C(c1ccccc1)N(Cc1ccccc1)Cc1ccccc1` the growth inhibition was 96.2% (active). For `NNc1c(Cl)c(F)c(Cl)c(F)c1Cl`, the growth inhibition was 36.5%. With `Cc1ccc(C)c(N2C(=O)C(=O)C(c3nc4ccccc4o3)C(=O)C2=O)c1` the growth inhibition was 99.3% (active). Compound `NC(=S)N/N=C/c1ccc(Cl)s1` has a growth inhibition of 47.5%. Compound `O=c1[nH]ccc(CNC23CC4CC(CC(C4)C2)C3)c1O` has a growth inhibition of 21.4%. Work on `CN(C)CCSc1cc(-c2ccccc2)c2ccccc2n1` yielded a growth inhibition of 29.9%.
